Records with an inconclusive call do not appear. Active and inactive are the calls of the source. Calls come from the whole dose curve; as a rule, active = well fitted cell-killing curve with a large enough effect; inconclusive = small, poorly fitted or top-dose-only effect, or effect the other way; inactive = flat fitted curve, though single readings scatter.
Key:
Experiment in all cases: Primary qHTS to identify gynecologic anti-cancer compounds using libraries of approved drugs and bioactive compounds (AID 1345084); note: nearly all actives have a fitted effect of over 55% in size
C33A = conditions: Gynecologic cancer cell panel viability, ATPlite luminescence, 48 h; series mostly up to 57.5 µM
Procedure, shortened: (§1)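 Five-concentration response, 48 h; readout is ATP-driven luciferase luminescence.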

CAOV3 = conditions: Gynecologic cancer cell panel viability, ATPlite luminescence, 48 h; series mostly up to 57.5 µM
Procedure, shortened: as §1

CASKI = conditions: Gynecologic cancer cell panel viability, ATPlite luminescence, 48 h; series mostly up to 57.5 µM
Procedure, shortened: as §1

Es-2 = conditions: Gynecologic cancer cell panel viability, ATPlite luminescence, 48 h; series mostly up to 57.5 µM
Procedure, shortened: as §1

HeLa = conditions: Gynecologic cancer cell panel viability, ATPlite luminescence, 48 h; series mostly up to 57.5 µM
Procedure, shortened: as §1

Hek293T = conditions: Gynecologic cancer cell panel viability, ATPlite luminescence, 48 h, control line for the selectivity index; series mostly up to 57.5 µM
Procedure, shortened: as §1

JEG-3 = conditions: Gynecologic cancer cell panel viability, ATPlite luminescence, 48 h; series mostly up to 57.5 µM
Procedure, shortened: as §1

OV90 = conditions: Gynecologic cancer cell panel viability, ATPlite luminescence, 48 h; series mostly up to 57.5 µM
Procedure, shortened: as §1

PA-1 = conditions: Gynecologic cancer cell panel viability, ATPlite luminescence, 48 h; series mostly up to 57.5 µM
Procedure, shortened: as §1

SKOV3 = conditions: Gynecologic cancer cell panel viability, ATPlite luminescence, 48 h; series mostly up to 57.5 µM
Procedure, shortened: as §1

Tov-21-G = conditions: Gynecologic cancer cell panel viability, ATPlite luminescence, 48 h; series mostly up to 57.5 µM
Procedure, shortened: as §1

Tov112D = conditions: Gynecologic cancer cell panel viability, ATPlite luminescence, 48 h; series mostly up to 57.5 µM
Procedure, shortened: as §1
% is set by controls: 0 for no effect and ±100 for the full control effect.

CC/C=C/C(O)C(O)C1=C(C)C(=O)C2(O1)C(=O)NC(OC)(C(=O)c1ccccc1)C2O (configuration not stated)
inactive: Potency (C33A) | Potency (CAOV3) | outcome (CASKI) | Potency (Es-2) | Potency (HeLa) | Potency (Hek293T) | Potency (JEG-3) | Potency (OV90) | Potency (PA-1) | Potency (SKOV3) | Potency (Tov-21-G) | Potency (Tov112D)

CC/C=C\C(O)C(O)C1=C(C)C(=O)C2(O1)C(=O)NC(OC)(C(=O)c1ccccc1)C2O (configuration not stated)
inactive: Potency (C33A) | Potency (CAOV3) | outcome (CASKI) | Potency (Es-2) | Potency (HeLa) | Potency (Hek293T) | Potency (JEG-3) | Potency (OV90) | Potency (PA-1) | Potency (SKOV3) | Potency (Tov-21-G) | Potency (Tov112D)

CC(=O)/C=C/C1(O)C(C)(C)CC(O)CC1(C)O (configuration not stated)
inactive: Potency (C33A) | Potency (CAOV3) | outcome (CASKI) | Potency (Es-2) | Potency (HeLa) | Potency (Hek293T) | Potency (JEG-3) | Potency (OV90) | Potency (PA-1) | Potency (SKOV3) | Potency (Tov-21-G) | Potency (Tov112D)

CC1CC=C2C1CC1(O)C(=O)CC2(C)C1(C)CO (configuration not stated)
inactive: Potency (C33A) | Potency (CAOV3) | outcome (CASKI) | Potency (Es-2) | Potency (HeLa) | Potency (Hek293T) | Potency (JEG-3) | Potency (OV90) | Potency (PA-1) | Potency (SKOV3) | Potency (Tov-21-G) | Potency (Tov112D)

C=C1CCC2[C@](C)(CO)CCC[C@@]2(C)[C@@H]1CCC1=CCOC1=O (some centres not stated)
inactive: Potency (C33A) | Potency (CAOV3) | outcome (CASKI) | Potency (Es-2) | Potency (HeLa) | Potency (Hek293T) | Potency (JEG-3) | Potency (OV90) | Potency (PA-1) | Potency (SKOV3) | Potency (Tov-21-G) | Potency (Tov112D)

C/C=C1/[C@H](O[C@@H]2O[C@H](CO)[C@@H](O)[C@H](O)[C@H]2O)OC=C2C(=O)O[C@@H]3C[C@@H](C(C)CO)[C@H](COC(=O)C[C@H]21)[C@H]3C (some centres not stated)
inactive: Potency (C33A) | Potency (CAOV3) | outcome (CASKI) | Potency (Es-2) | Potency (HeLa) | Potency (Hek293T) | Potency (JEG-3) | Potency (OV90) | Potency (PA-1) | Potency (SKOV3) | Potency (Tov-21-G) | Potency (Tov112D)

COc1ccc(-n2[nH]c3c(cnc4ccccc43)c2=O)cc1
inactive: Potency (C33A) | Potency (CAOV3) | outcome (CASKI) | Potency (Es-2) | Potency (HeLa) | Potency (Hek293T) | Potency (JEG-3) | Potency (OV90) | Potency (PA-1) | Potency (SKOV3) | Potency (Tov-21-G) | Potency (Tov112D)

CC(C)CC(=O)NCCn1cc(C(=O)O)c(=O)cc1C(O)c1ccccc1 (configuration not stated)
inactive: Potency (C33A) | Potency (CAOV3) | outcome (CASKI) | Potency (Es-2) | Potency (HeLa) | Potency (Hek293T) | Potency (JEG-3) | Potency (OV90) | Potency (PA-1) | Potency (SKOV3) | Potency (Tov-21-G) | Potency (Tov112D)

O=C(/C=C/c1ccccc1)O[C@@H]1[C@@H](CO)O[C@@](CO)(O[C@H]2O[C@H](CO)[C@@H](O)[C@H](O)[C@H]2O)[C@H]1O
inactive: Potency (C33A) | Potency (CAOV3) | outcome (CASKI) | Potency (Es-2) | Potency (HeLa) | Potency (Hek293T) | Potency (JEG-3) | Potency (OV90) | Potency (PA-1) | Potency (SKOV3) | Potency (Tov-21-G) | Potency (Tov112D)

C/C(=C/CO)CC[C@H]1[C@]2(C)C[C@H](O)CC(C)(C)[C@H]2CC[C@]1(C)O
inactive: Potency (C33A) | Potency (CAOV3) | outcome (CASKI) | Potency (Es-2) | Potency (HeLa) | Potency (Hek293T) | Potency (JEG-3) | Potency (OV90) | Potency (PA-1) | Potency (SKOV3) | Potency (Tov-21-G) | Potency (Tov112D)

C[C@H]1/C=C/C=C/C=C/C=C/C=C/[C@@H](O)[C@H](C(=O)O)[C@H](O)C[C@H](O)CCC[C@H](O)C[C@H](O)C[C@H](O)[C@@H](C)C(=O)O[C@@H]1C
inactive: Potency (C33A) | Potency (CAOV3) | outcome (CASKI) | Potency (Es-2) | Potency (HeLa) | Potency (Hek293T) | Potency (JEG-3) | Potency (OV90) | Potency (PA-1) | Potency (SKOV3) | Potency (Tov-21-G) | Potency (Tov112D)

CC1=CCC2C(C)(C)CCCC2(C)C1CC12OC1C(O)C(CO)=CC2O (configuration not stated)
inactive: Potency (C33A) | Potency (CAOV3) | outcome (CASKI) | Potency (Es-2) | Potency (HeLa) | Potency (Hek293T) | Potency (JEG-3) | Potency (OV90) | Potency (PA-1) | Potency (SKOV3) | Potency (Tov-21-G) | Potency (Tov112D)

OC[C@H]1O[C@@H](OCCc2ccccc2)[C@H](O)[C@@H](O)[C@@H]1O
inactive: Potency (C33A) | Potency (CAOV3) | outcome (CASKI) | Potency (Es-2) | Potency (HeLa) | Potency (Hek293T) | Potency (JEG-3) | Potency (OV90) | Potency (PA-1) | Potency (SKOV3) | Potency (Tov-21-G) | Potency (Tov112D)

Cc1ccc(C)c(S(=O)(=O)n2cnc3ccccc32)c1
inactive: Potency (C33A) | Potency (CAOV3) | outcome (CASKI) | Potency (Es-2) | Potency (HeLa) | Potency (Hek293T) | Potency (JEG-3) | Potency (OV90) | Potency (PA-1) | Potency (SKOV3) | Potency (Tov-21-G) | Potency (Tov112D)

O=C(O)Cc1cn([C@@H]2OC[C@@H](O[C@@H]3O[C@H](CO)[C@@H](O)[C@H](O)[C@H]3O)[C@H](O)[C@H]2O[C@@H]2O[C@H](CO)[C@@H](O)[C@H](O)[C@H]2O)c2ccccc12
inactive: Potency (C33A) | Potency (CAOV3) | outcome (CASKI) | Potency (Es-2) | Potency (HeLa) | Potency (Hek293T) | Potency (JEG-3) | Potency (OV90) | Potency (PA-1) | Potency (SKOV3) | Potency (Tov-21-G) | Potency (Tov112D)

CC1OC(OC2C(OC3C(O[C@H]4CC[C@@]5(C)C(CC[C@]6(C)C5CC=C5C7CC(C)(C)CC(O)[C@]7(C)CC[C@]56C)C4(C)C)OC(C(=O)O)C(O)C3O)OCC(O)C2O)C(O)C(O)C1O (some centres not stated)
inactive: activity change, negative = cytotoxicity (C33A) 14% [at 11.6 µM] | activity change, negative = cytotoxicity (CAOV3) 4.78% [at 11.6 µM] | activity change, negative = cytotoxicity (CASKI) -6.68% [at 11.6 µM] | activity change, negative = cytotoxicity (Es-2) 1.85% [at 11.6 µM] | activity change, negative = cytotoxicity (HeLa) 7.99% [at 11.6 µM] | activity change, negative = cytotoxicity (Hek293T) -2.65% [at 11.6 µM] | activity change, negative = cytotoxicity (JEG-3) 6.46% [at 11.6 µM] | activity change, negative = cytotoxicity (OV90) 9.07% [at 11.6 µM] | activity change, negative = cytotoxicity (PA-1) 30% [at 11.6 µM] | activity change, negative = cytotoxicity (SKOV3) 7.87% [at 11.6 µM] | activity change, negative = cytotoxicity (Tov-21-G) 6.64% [at 11.6 µM] | activity change, negative = cytotoxicity (Tov112D) 1.05% [at 11.6 µM]

CC1(C)CC[C@]2(C(=O)O)CC[C@]3(C)C(=CCC4[C@@]5(C)C[C@H](O)[C@H](O[C@@H]6O[C@H](CO)[C@@H](O)[C@H](O)[C@H]6O)[C@@](C)(CO)C5[C@H](O)C[C@]43C)[C@@H]2C1 (some centres not stated)
inactive: Potency (C33A) | Potency (CAOV3) | outcome (CASKI) | Potency (Es-2) | Potency (HeLa) | Potency (Hek293T) | Potency (JEG-3) | Potency (OV90) | Potency (PA-1) | Potency (SKOV3) | Potency (Tov-21-G) | Potency (Tov112D)

CC(C)=CCC[C@](C)(O[C@@H]1O[C@H](CO)[C@@H](O)[C@H](O)[C@H]1O)[C@H]1CC[C@]2(C)[C@@H]1[C@H](O)CC1[C@@]3(C)CC[C@H](O)C(C)(C)C3[C@@H](O[C@@H]3O[C@H](CO)[C@@H](O)[C@H](O)[C@H]3O[C@@H]3O[C@@H](C)[C@H](O)[C@@H](O)[C@H]3O)C[C@]12C (some centres not stated)
inactive: activity change, negative = cytotoxicity (C33A) -11.8% [at 11.6 µM] | activity change, negative = cytotoxicity (CAOV3) -9.95% [at 11.6 µM] | activity change, negative = cytotoxicity (CASKI) -3.66% [at 11.6 µM] | activity change, negative = cytotoxicity (Es-2) 5.12% [at 11.6 µM] | activity change, negative = cytotoxicity (HeLa) 11.5% [at 11.6 µM] | activity change, negative = cytotoxicity (Hek293T) -2.65% [at 11.6 µM] | activity change, negative = cytotoxicity (JEG-3) -0.108% [at 11.6 µM] | activity change, negative = cytotoxicity (OV90) -3.64% [at 11.6 µM] | activity change, negative = cytotoxicity (PA-1) 24.4% [at 11.6 µM] | activity change, negative = cytotoxicity (SKOV3) 18.8% [at 11.6 µM] | activity change, negative = cytotoxicity (Tov-21-G) -0.988% [at 11.6 µM] | activity change, negative = cytotoxicity (Tov112D) 2.74% [at 11.6 µM]

CCC1(O)CC2c3cc(OC)c(OC)cc3CCN2CC1CC(C)C (configuration not stated)
inactive: Potency (C33A) | Potency (CAOV3) | outcome (CASKI) | Potency (Es-2) | Potency (HeLa) | Potency (Hek293T) | Potency (JEG-3) | Potency (OV90) | Potency (PA-1) | Potency (SKOV3) | Potency (Tov-21-G) | Potency (Tov112D)

CCc1cc(CC[C@]2(C3CCCC3)CC(O)=C(Cc3nc4nc(C)cc(C)n4n3)C(=O)O2)cc(CC)n1
inactive: Potency (C33A) | Potency (CAOV3) | outcome (CASKI) | Potency (Es-2) | Potency (HeLa) | Potency (Hek293T) | Potency (JEG-3) | Potency (OV90) | Potency (PA-1) | Potency (SKOV3) | Potency (Tov-21-G) | Potency (Tov112D)

CC(=O)O[C@H]1[C@H](OC(=O)C(C)C)[C@]2(C)OC3(CC[C@]2(C)[C@H]2CCC[C@]4(CO4)[C@]12C)COC(=O)C3 (some centres not stated)
inactive: Potency (C33A) | Potency (CAOV3) | outcome (CASKI) | Potency (Es-2) | Potency (HeLa) | Potency (Hek293T) | Potency (JEG-3) | Potency (OV90) | Potency (PA-1) | Potency (SKOV3) | Potency (Tov-21-G) | Potency (Tov112D)
